# Test results published in PubChem BioAssay (Tox21).
# “And” between values parts separate entries of the source, which are not always exact repeats. Equal entries are not always repeated. Inconclusive results are not listed. Entries that show only a call come without a potency. Values without a mark were called inactive. The source made the active and inactive calls. Unless noted, calls follow the shape of the dose curve; as a rule, active = well fitted curve in the direction sought with a large enough effect in the repeat runs; inconclusive = weak or mixed curves; inactive = no such curve, though single readings can be large; an effect the other way counts as inactive or inconclusive.
# Assays:
# [1] = qHTS assay to identify small molecule antagonists of the thyroid receptor (TR) signaling pathway (AID 743065); also: nearly all actives have a fitted effect of over 55% in size; also: potency is read from the fitted curve at half-maximal effect
# Summary of the method: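 Antagonism measured as loss of luciferase signal in GH3 cells stably carrying a TRE-luciferase reporter, co-treated with compound and T3 (1 nM final) for 23.5 h at 37 C. Viability was read in the same well by CellTiter-Fluor.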
# [2] = test system: thyroid hormone receptor (rat, GH3 cells); assay: qHTS assay to identify small molecule agonists of the thyroid receptor (TR) signaling pathway (AID 743066; calls by dose curve; also: potency is read from the fitted curve at half-maximal effect)
# [3] = target: Estrogen receptor (Homo sapiens) (UniProt P03372); assay: qHTS assay to identify small molecule antagonists of the estrogen receptor alpha (ER-alpha) signaling pathway (AID 743069; active = well fitted curve in the direction sought with a large enough effect in the signal ratio in the repeat runs, not every such curve was filed as active; the % refers to the signal ratio)
# Summary of the method: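 Compound effects are measured against 17beta-estradiol stimulation in HEK293 cells with a UAS-controlled beta-lactamase reporter for ER-alpha. Exposure lasts 18 hr at 37C; LiveBLAzer B/G FRET substrate follows for 2 hr at room temperature.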
# [4] = qHTS assay to identify small molecule antagonists of the estrogen receptor alpha (ER-alpha) signaling pathway - cell viability counter screen (AID 743074; calls by dose curve;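 also: HEK293 cells carrying ER-alpha-UAS-bla reporter stimulated with 17beta-estradiol; nearly all actives have a fitted effect of over 45% in size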)
# [5] = target: Estrogen receptor (Homo sapiens) (UniProt P03372); assay: qHTS assay to identify small molecule agonists of the estrogen receptor alpha (ER-alpha) signaling pathway (AID 743075; calls by dose curve; also: potency is read from the fitted curve at half-maximal effect)
# [6] = target: Estrogen receptor (Homo sapiens) (UniProt P03372); assay: qHTS assay to identify small molecule agonists of the estrogen receptor alpha (ER-alpha) signaling pathway using the BG1 cell line (AID 743079); conditions: BG1Luc4E2 cells, ERE-luciferase agonist, 22 h; also: nearly all actives have a fitted effect of over 20% in size; also: potency is read from the fitted curve at half-maximal effect
# [7] = qHTS assay to identify small molecule antagonists of the estrogen receptor alpha (ER-alpha) signaling pathway using the BG1 cell line (AID 743080; calls by dose curve;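 also: BG1 cells stimulated with 17beta-estradiol alongside compound; nearly all actives have a fitted effect of over 25% in size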)
# Summary of the method: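 BG1-Luc-4E2 cells (endogenous full-length ER-alpha, stable 4×ERE-luciferase) were starved 5 days in phenol-red-free medium with 10% charcoal-stripped FBS, plated 24 h, then given compound plus 17beta-estradiol for 21.5 h at 37 C; ONE-Glo luminescence read after 30 min.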
# [8] = qHTS assay to identify small molecule antagonists of the estrogen receptor alpha (ER-alpha) signaling pathway using the BG1 cell line - cell viability counter screen (AID 743081);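 also: compound given together with 17beta-estradiol as the ER stimulus; nearly all actives have a fitted effect of over 45% in size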
# Aromatase (Homo sapiens) = Aromatase (Homo sapiens) (UniProt P11511); assay: qHTS assay to identify aromatase inhibitors (AID 743083); also: nearly all actives have a fitted effect of over 55% in size
# [9] = qHTS assay to identify aromatase inhibitors - cell viability counter screen (AID 743084);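 also: cells stimulated with testosterone during compound exposure; nearly all actives have a fitted effect of over 55% in size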
# Sequence of Aromatase (Homo sapiens) (P11511 whole entry, looked up): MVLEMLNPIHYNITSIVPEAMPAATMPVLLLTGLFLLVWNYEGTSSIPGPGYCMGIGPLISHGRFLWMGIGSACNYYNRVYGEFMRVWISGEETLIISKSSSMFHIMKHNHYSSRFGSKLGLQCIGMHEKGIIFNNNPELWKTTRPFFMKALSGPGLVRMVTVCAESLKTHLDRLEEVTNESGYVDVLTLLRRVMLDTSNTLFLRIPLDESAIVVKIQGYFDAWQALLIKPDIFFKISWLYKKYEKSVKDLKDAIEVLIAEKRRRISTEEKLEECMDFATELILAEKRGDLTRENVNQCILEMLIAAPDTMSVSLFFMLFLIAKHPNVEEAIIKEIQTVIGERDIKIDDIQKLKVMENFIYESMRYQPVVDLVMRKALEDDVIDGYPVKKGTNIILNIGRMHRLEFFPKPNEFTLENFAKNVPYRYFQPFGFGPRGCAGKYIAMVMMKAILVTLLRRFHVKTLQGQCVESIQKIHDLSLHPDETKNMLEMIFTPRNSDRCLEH
# Sequence of Estrogen receptor (Homo sapiens) (P03372 whole entry, looked up): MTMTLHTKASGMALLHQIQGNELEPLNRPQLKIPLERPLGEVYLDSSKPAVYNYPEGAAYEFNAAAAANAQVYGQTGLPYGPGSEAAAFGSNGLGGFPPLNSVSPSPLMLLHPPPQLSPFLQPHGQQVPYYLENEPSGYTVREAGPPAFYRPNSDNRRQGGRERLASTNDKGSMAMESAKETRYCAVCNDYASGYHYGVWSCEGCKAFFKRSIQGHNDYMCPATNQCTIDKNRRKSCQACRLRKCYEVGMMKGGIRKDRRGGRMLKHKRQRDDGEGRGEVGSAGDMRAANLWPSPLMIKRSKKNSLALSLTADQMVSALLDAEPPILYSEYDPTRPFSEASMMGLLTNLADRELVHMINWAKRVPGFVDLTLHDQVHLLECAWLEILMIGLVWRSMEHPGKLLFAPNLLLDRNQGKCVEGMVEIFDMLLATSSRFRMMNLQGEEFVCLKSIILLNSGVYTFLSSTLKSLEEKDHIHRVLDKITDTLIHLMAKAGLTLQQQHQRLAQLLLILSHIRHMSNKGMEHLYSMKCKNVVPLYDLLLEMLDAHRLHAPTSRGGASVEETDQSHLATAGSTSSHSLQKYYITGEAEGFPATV
compound,measurement,setting,value
O=C(Cl)C(Cl)(Cl)Cl,Potency,[1],inactive
same,Potency,[2],inactive
same,Potency,[3],inactive
same,Potency,[4],inactive
same,Potency,[5],inactive
same,activation,[6]; at 95 µM (top of the series),9.01%
same,Potency,[7],inactive
same,Potency,[8],inactive
same,Potency,Aromatase (Homo sapiens),inactive
same,Potency,[9],inactive
CCN(CC)CCOC(=O)C(O)(c1ccccc1)c1ccccc1,Potency,[1],inactive
same,Potency,[2],inactive
same,Potency,[3],inactive
same,Potency,[4],inactive
same,Potency,[5],inactive
same,activation,[6]; at 70.3 µM (top of the series),1.82%
same,Potency,[7],inactive
same,Potency,[8],inactive
same,Potency,Aromatase (Homo sapiens),inactive
same,Potency,[9],inactive
NCCOS(=O)(=O)O,Potency,[1],inactive
same,Potency,[2],inactive
same,Potency,[3],inactive
same,Potency,[4],inactive
same,Potency,[5],inactive
same,activation,[6]; at 70.3 µM (top of the series),-1.11%
same,Potency,[7],inactive
same,Potency,[8],inactive
same,Potency,Aromatase (Homo sapiens),inactive
same,Potency,[9],inactive
CC(=O)CN(CC(C)=O)N=O,Potency,[1],inactive
same,Potency,[2],inactive
same,Potency,[3],inactive
same,Potency,[4],inactive
same,Potency,[5],inactive
same,activation,[6]; at 70.3 µM (top of the series),-5.98%
same,Potency,[7],inactive
same,Potency,[8],inactive
same,Potency,Aromatase (Homo sapiens),inactive
same,Potency,[9],inactive
O=C/C=C/c1ccco1,Potency,[1],inactive
same,Potency,[2],inactive
same,Potency,[3],inactive
same,Potency,[4],inactive
same,Potency,[5],inactive
same,activation,[6]; at 70.3 µM (top of the series),10.7%
same,Potency,[7],inactive
same,Potency,[8],inactive
same,Potency,Aromatase (Homo sapiens),inactive
same,Potency,[9],inactive
OCC(Cl)CCl (stereo not given),Potency,[1],inactive
same,Potency,[2],inactive
same,Potency,[3],inactive
same,Potency,[4],inactive
same,Potency,[5],inactive
same,activation,[6]; at 70.3 µM (top of the series),3.3%
same,Potency,[7],inactive
same,Potency,[8],inactive
same,Potency,Aromatase (Homo sapiens),inactive
same,Potency,[9],inactive
CCN(CCO)CCO,Potency,[1],inactive
same,Potency,[2],inactive
same,Potency,[3],inactive
same,Potency,[4],inactive
same,Potency,[5],inactive
same,activation,[6]; at 70.3 µM (top of the series),-3.36%
same,Potency,[7],inactive
same,Potency,[8],inactive
same,Potency,Aromatase (Homo sapiens),inactive
same,Potency,[9],inactive
CC1NCCOC1c1ccccc1 (stereo not given),Potency,[1],inactive
same,Potency,[2],inactive
same,Potency,[3],inactive
same,Potency,[4],inactive
same,Potency,[5],inactive
same,activation,[6]; at 70.3 µM (top of the series),12.2%
same,Potency,[7],inactive
same,Potency,[8],inactive
same,Potency,Aromatase (Homo sapiens),inactive
same,Potency,[9],inactive
ClCC1CO1 (stereo not given),Potency,[1],inactive
same,Potency,[2],inactive
same,Potency,[3],inactive
same,Potency,[4],inactive
same,Potency,[5],inactive
same,activation,[6]; at 70.3 µM (top of the series),-1.3% and 13.9%
same,Potency,[7],inactive
same,Potency,[8],inactive
same,Potency,Aromatase (Homo sapiens),inactive
same,Potency,[9],inactive
O=C(Cl)c1ccccc1,Potency,[1],inactive
same,Potency,[2],inactive
same,Potency,[3],inactive
same,Potency,[4],inactive
same,Potency,[5],inactive
same,activation,[6]; at 95 µM (top of the series),1.6%
same,Potency,[7],inactive
same,Potency,[8],inactive
same,Potency,Aromatase (Homo sapiens),inactive
same,Potency,[9],inactive
NC1(c2ccccc2)CCCCC1,Potency,[1],48.1 µM (active)
same,Potency,[2],inactive
same,Potency,[3],inactive
same,Potency,[4],inactive
same,Potency,[5],inactive
same,activation,[6]; at 70.3 µM (top of the series),0.0889%
same,Potency,[7],inactive
same,Potency,[8],inactive
same,Potency,Aromatase (Homo sapiens),inactive
same,Potency,[9],inactive
O=[N+]([O-])CCO,Potency,[1],inactive
same,Potency,[2],inactive
same,Potency,[3],inactive
same,Potency,[4],inactive
same,Potency,[5],inactive
same,activation,[6]; at 95 µM (top of the series),-2.33%
same,Potency,[7],inactive
same,Potency,[8],inactive
same,Potency,Aromatase (Homo sapiens),inactive
CCN(CC)C1CCCCC1,Potency,[1],inactive
same,Potency,[2],inactive
same,Potency,[3],inactive
same,Potency,[4],inactive
same,Potency,[5],inactive
same,activation,[6]; at 70.3 µM (top of the series),6.19%
same,Potency,[7],inactive
same,Potency,[8],inactive
same,Potency,Aromatase (Homo sapiens),inactive
same,Potency,[9],inactive
Brc1c(Br)c(Br)c(Br)c(Br)c1Br,"activity, negative = inhibition",[1],36% [at 8.44 µM]
same,activation,[2],-0.0085% [at 8.08 µM]
same,"activity, negative = inhibition",[3],-6.9% [at 6.71 µM]
same,"activity, negative = cytotoxicity",[4],-1.91% [at 6.72 µM]
same,activation,[5],2.61% [at 6.71 µM]
same,activation,[6]; at 8.47 µM (top of the series),1.05%
same,"activity change, negative = inhibition",[7],17.5% [at 8.47 µM]
same,"activity change, negative = cytotoxicity",[8],9.59% [at 8.47 µM]
same,"activity, negative = inhibition",Aromatase (Homo sapiens),14.6% [at 8.47 µM]
same,"activity change, negative = cytotoxicity",[9],-1.05% [at 8.47 µM]
ClCOCCl,Potency,[1],inactive
same,Potency,[2],inactive
same,Potency,[3],inactive
same,Potency,[4],inactive
same,Potency,[5],inactive
same,Potency,[6],61.4 µM (active)
same,Potency,[7],inactive
same,Potency,[8],inactive
same,Potency,Aromatase (Homo sapiens),inactive
same,Potency,[9],inactive
Cc1ccc2c(c1)C1CN(C)CCC1N2 (stereo not given),Potency,[1],inactive
same,Potency,[2],inactive
same,Potency,[3],inactive
same,Potency,[4],inactive
same,Potency,[5],inactive
same,activation,[6]; at 70.3 µM (top of the series),-4.51%
same,Potency,[7],inactive
same,Potency,[8],inactive
same,Potency,Aromatase (Homo sapiens),inactive
same,Potency,[9],inactive
N[C@@H](Cc1ccc(Oc2cc(I)c(O)c(I)c2)c(I)c1)C(=O)O,Potency,[1],inactive
same,Potency,[2],0.168 µM (active)
same,Potency,[3],inactive
same,Potency,[4],inactive
same,Potency,[5],inactive
same,activation,[6]; at 70.3 µM (top of the series),-1.5%
same,Potency,[7],inactive
same,Potency,[8],inactive
same,Potency,Aromatase (Homo sapiens),inactive
same,Potency,[9],inactive
CC(O)CCl (stereo not given),Potency,[1],inactive
same,Potency,[2],inactive
same,Potency,[3],inactive
same,Potency,[4],inactive
same,Potency,[5],inactive
same,activation,[6]; at 70.3 µM (top of the series),8.02%
same,Potency,[7],inactive
same,Potency,[8],inactive
same,Potency,Aromatase (Homo sapiens),inactive
same,Potency,[9],inactive
CC(C)(C1CCC(O)CC1)C1CCC(O)CC1 (stereo not given),Potency,[1],inactive
same,Potency,[2],inactive
same,Potency,[3],inactive
same,Potency,[4],inactive
same,Potency,[5],49 µM [activator] (active)
same,Potency,[6],54.5 µM (active)
same,Potency,[7],inactive
same,Potency,[8],inactive
same,Potency,Aromatase (Homo sapiens),inactive
same,Potency,[9],inactive
C[C@H](N)C(=O)c1ccccc1,Potency,[1],inactive
same,Potency,[2],inactive
same,Potency,[3],inactive
same,Potency,[4],inactive
same,Potency,[5],inactive
same,activation,[6]; at 70.3 µM (top of the series),-5.09%
same,activation,[6]; at 95 µM (top of the series),4.39%
same,Potency,[7],inactive
same,Potency,[8],inactive
same,Potency,Aromatase (Homo sapiens),inactive
same,Potency,[9],inactive
BrCc1ccc(Br)cc1,Potency,[1],inactive
same,Potency,[2],inactive
same,Potency,[3],inactive
same,Potency,[4],inactive
same,Potency,[5],inactive
same,activation,[6]; at 70.3 µM (top of the series),-9.06%
same,Potency,[7],inactive
same,Potency,[8],inactive
same,Potency,Aromatase (Homo sapiens),inactive
same,Potency,[9],inactive
S=C=S,Potency,[1],inactive
same,Potency,[2],inactive
same,Potency,[3],inactive
same,Potency,[4],inactive
same,Potency,[5],inactive
same,activation,[6]; at 70.3 µM (top of the series),-5.81% and -2.85%
same,Potency,[7],inactive
same,Potency,[8],inactive
same,Potency,Aromatase (Homo sapiens),inactive
same,Potency,[9],inactive
O=C(O)C(Br)(Br)Br,Potency,[1],inactive
same,Potency,[2],inactive
same,Potency,[3],inactive
same,Potency,[4],inactive
same,Potency,[5],inactive
same,activation,[6]; at 70.3 µM (top of the series),6.64%
same,Potency,[7],inactive
same,Potency,[8],inactive
same,Potency,Aromatase (Homo sapiens),inactive
same,Potency,[9],inactive
